{"source": "the supplement of paper PMC8975748", "note": "Where a name gives a salt, the structure may show the parent alone.", "data": [{"test_system": "Saccharomyces cerevisiae BY4741 SeMeCo community", "assay": "z-score of subpopulation abundance vs DMSO median, subpopulation auxotrophic for HLU; higher = larger share of this subpopulation than in DMSO controls", "details": "10 µM; 24 h; SM minimal medium; subpopulation (auxotrophy): HLU", "experimental": "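Fluorescent four-plasmid SeMeCo (self-establishing metabolically cooperating S. cerevisiae BY4741 community; plasmids pH-mRuby2, pL-mWasabi, pU-eCFP, pM-TagRFP657) was grown 24 h in minimal SM medium with each Selleck FDA-approved drug at 10 µM in 384-well plates. Cells were fixed and imaged by high-content confocal microscopy. For each auxotrophic subpopulation (and the prototroph), a z-score gives the deviation from the DMSO vehicle-control population median.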", "values": [{"smiles": "Nc1ccc(S(N)(=O)=O)cc1", "note": "[Sulfanilamide]", "z-score of subpopulation abundance": -1.52}, {"smiles": "CN[C@H](CC(C)C)C(=O)N[C@H]1C(=O)N[C@@H](CC(N)=O)C(=O)N[C@H]2C(=O)N[C@H]3C(=O)N[C@H](C(=O)N[C@H](C(=O)O)c4cc(O)cc(O)c4-c4cc3ccc4O)[C@H](O)c3ccc(c(Cl)c3)Oc3cc2cc(c3O[C@@H]2O[C@H](CO)[C@@H](O)[C@H](O)[C@H]2O[C@H]2C[C@](C)(N)[C@H](O)[C@H](C)O2)Oc2ccc(cc2Cl)[C@H]1O", "note": "[Vancomycin]", "z-score of subpopulation abundance": -0.21}, {"smiles": "C=C1CCN([C@H](C)[C@](O)(Cn2cncn2)c2ccc(F)cc2F)CC1", "note": "[Efinaconazole]", "z-score of subpopulation abundance": 3}, {"smiles": "CN1CCN(CC(=O)N2c3ccccc3C(=O)Nc3cccnc32)CC1", "note": "[Pirenzepine dihydrochloride]", "z-score of subpopulation abundance": -0.21}, {"smiles": "O=C(O)CCc1nc(-c2ccccc2)c(-c2ccccc2)o1", "note": "[Oxaprozin]", "z-score of subpopulation abundance": -0.7}, {"smiles": "CC/C(=C(\\c1ccccc1)c1ccc(OCCN(C)C)cc1)c1ccccc1", "note": "[Tamoxifen]", "z-score of subpopulation abundance": 0.93}, {"smiles": "Cc1[nH]cnc1CN1CCc2c(c3ccccc3n2C)C1=O", "note": "[Alosetron Hydrochloride]", "z-score of subpopulation abundance": -0.13}, {"smiles": "CN(C)CCCC1(c2ccc(F)cc2)OCc2cc(C#N)ccc21", "note": "(stereo not given) [Citalopram HBr]", "z-score of subpopulation abundance": 0.43}, {"smiles": "CC1(C)S[C@@H]2[C@H](NC(=O)[C@H](NC(=O)N3CCNC3=O)c3ccccc3)C(=O)N2[C@H]1C(=O)O", "note": "[Azlocillin sodium salt]", "z-score of subpopulation abundance": -0.4}, {"smiles": "C[C@]12CCC(=O)C=C1[C@@H]1C[C@@H]1[C@H]1[C@@H]3[C@@H]4C[C@@H]4[C@@]4(CCC(=O)O4)[C@@]3(C)CC[C@@H]12", "note": "[Drospirenone]", "z-score of subpopulation abundance": 0.26}, {"smiles": "C1CCN2C[C@@H]3C[C@@H](CN4CCCC[C@@H]34)[C@H]2C1", "note": "[(-)-Sparteine Sulfate]", "z-score of subpopulation abundance": -0.52}, {"smiles": "COC(=O)C1=C(C)NC(C)=C(C(=O)OC)C1c1ccccc1[N+](=O)[O-]", "note": "[Nifedipine]", "z-score of subpopulation abundance": 1.29}, {"smiles": "CC[C@H]1OC(=O)[C@H](C)[C@@H](O[C@H]2C[C@@](C)(OC)[C@@H](O)[C@H](C)O2)[C@H](C)[C@@H](O[C@@H]2O[C@H](C)C[C@H](N(C)C)[C@H]2O)[C@](C)(O)C[C@@H](C)C(=O)[C@H](C)[C@H]2OC(=O)O[C@@]21C", "note": "[Erythromycin Cyclocarbonate]", "z-score of subpopulation abundance": 0.3}, {"smiles": "Nc1ccc(S(=O)(=O)c2ccc(N)cc2)cc1", "note": "[Dapson]", "z-score of subpopulation abundance": 0.22}, {"smiles": "CCC[S+]([O-])c1ccc2[nH]c(NC(=O)OC)nc2c1", "note": "(stereo not given) [Albendazole Oxide]", "z-score of subpopulation abundance": -0.31}, {"smiles": "Cc1cc(C)nc(NS(=O)(=O)c2ccc(N)cc2)n1", "note": "[Sulfamethazine]", "z-score of subpopulation abundance": 0.31}, {"smiles": "CN1CCCN=C1/C=C/c1cccs1", "note": "[Pyrantel Pamoate]", "z-score of subpopulation abundance": 0.47}, {"smiles": "O=C1CCc2ccc(OCCCCN3CCN(c4cccc(Cl)c4Cl)CC3)cc2N1", "note": "[Aripiprazole]", "z-score of subpopulation abundance": 1.16}, {"smiles": "CN(C/C=C/C#CC(C)(C)C)Cc1cccc2ccccc12", "note": "[Terbinafine HCl]", "z-score of subpopulation abundance": -0.09}, {"smiles": "CCc1nc(N)nc(N)c1-c1ccc(Cl)cc1", "note": "[Pyrimethamine]", "z-score of subpopulation abundance": 0}, {"smiles": "CCC(C)(C)c1ccc(CC(C)CN2C[C@@H](C)O[C@@H](C)C2)cc1", "note": "(stereo not given in full) [Amorolfine HCl]", "z-score of subpopulation abundance": 2.33}, {"smiles": "CCN(CC)CCOCCOC(=O)C1(c2ccccc2)CCCC1", "note": "[Pentoxyverine Citrate]", "z-score of subpopulation abundance": -0.39}, {"smiles": "COC(=O)Nc1nc2cc([S+]([O-])c3ccccc3)ccc2[nH]1", "note": "(stereo not given) [Oxfendazole]", "z-score of subpopulation abundance": -0.7}, {"smiles": "O=C(O)c1ccccc1C(=O)Nc1ccc(S(=O)(=O)Nc2nccs2)cc1", "note": "[Phthalylsulfathiazole]", "z-score of subpopulation abundance": 0.04}, {"smiles": "CCCc1nn(C)c2c(=O)[nH]c(-c3cc(S(=O)(=O)N4CCN(C)CC4)ccc3OCC)nc12", "note": "[Sildenafil Citrate]", "z-score of subpopulation abundance": 0.14}, {"smiles": "CN(Cc1cnc2nc(N)nc(N)c2n1)c1ccc(C(=O)N[C@@H](CCC(=O)O)C(=O)O)cc1", "note": "[Methotrexate disodium]", "z-score of subpopulation abundance": 0.91}, {"smiles": "CC(=O)NC[C@H]1CN(c2ccc(N3CCOCC3)c(F)c2)C(=O)O1", "note": "[Linezolid]", "z-score of subpopulation abundance": 0.07}, {"smiles": "CN[C@H]1CC[C@@H](c2ccc(Cl)c(Cl)c2)c2ccccc21", "note": "[Sertraline HCl]", "z-score of subpopulation abundance": -0.32}, {"smiles": "CCCCCCCCc1ccc(CCC(N)(CO)CO)cc1", "note": "[Fingolimod]", "z-score of subpopulation abundance": -1.65}, {"smiles": "CN(C)C(=O)COC(=O)Cc1ccc(OC(=O)c2ccc(NC(=N)N)cc2)cc1", "note": "[Camostat Mesilate]", "z-score of subpopulation abundance": -0.87}, {"smiles": "O=C(O)CCC(=O)c1ccc(-c2ccccc2)cc1", "note": "[Fenbufen]", "z-score of subpopulation abundance": -0.12}, {"smiles": "COc1ccc2c3c1O[C@H]1C[C@@H](O)C=C[C@@]31CCN(C)C2", "note": "[Galanthamine HBr]", "z-score of subpopulation abundance": 0.43}, {"smiles": "CC(=O)N[C@H]1[C@H]([C@H](O)[C@H](O)CO)OC(C(=O)O)=C[C@@H]1NC(=N)N", "note": "[Zanamivir]", "z-score of subpopulation abundance": 0.56}, {"smiles": "C[N+](C)(C)CCO.[Cl-]", "note": "[Choline Chloride]", "z-score of subpopulation abundance": -0.27}, {"smiles": "OC[C@H]1O[C@H](OCC2O[C@@H](O)[C@H](O)[C@@H](O)[C@@H]2O)[C@H](O)[C@@H](O)[C@H]1O", "note": "(stereo not given in full) [Melibiose]", "z-score of subpopulation abundance": -0.58}, {"smiles": "CN1C(C(=O)Nc2ccccn2)=C(O)c2ccccc2S1(=O)=O", "note": "[Piroxicam]", "z-score of subpopulation abundance": -1.14}, {"smiles": "CCCN(CCC)CCc1cccc2c1CC(=O)N2", "note": "[Ropinirole HCl]", "z-score of subpopulation abundance": 1.05}, {"smiles": "NC1CCN(c2nc3c(cc2F)c(=O)c(C(=O)O)cn3-c2ccc(F)cc2F)C1", "note": "(stereo not given) [Tosufloxacin p-Toluenesulfonate Hydrate]", "z-score of subpopulation abundance": 0.67}, {"smiles": "CC[C@@H]1/C=C(\\C)C[C@H](C)C[C@H](OC)[C@H]2O[C@@](O)(C(=O)C(=O)N3CCCC[C@H]3C(=O)O[C@H](/C(C)=C/[C@@H]3CC[C@H](Cl)[C@H](OC)C3)[C@H](C)[C@@H](O)CC1=O)[C@H](C)C[C@@H]2OC", "note": "[Pimecrolimus]", "z-score of subpopulation abundance": 1.88}, {"smiles": "NC12CC3CC(CC(C3)C1)C2", "note": "[Amantadine]", "z-score of subpopulation abundance": 0.22}]}]}
